Sampled rows, rich in hits. Any-hit rate of the full collection: about 2.8%.
ERa SRC1 inh: blocks coactivator binding to human estrogen receptor alpha | P03372 | TR-FRET ER-alpha LBD / SRC-1 peptide, estradiol-bound | inhibition, % at 25.6 µM | 1.7% of 86,000 active | AID 629; in the data active means inhibition above about 50%;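 further: 0% = receptor plus peptide control and 100% = peptide only without receptor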
Target sequence (P03372 whole entry, looked up, the tested form may be a part): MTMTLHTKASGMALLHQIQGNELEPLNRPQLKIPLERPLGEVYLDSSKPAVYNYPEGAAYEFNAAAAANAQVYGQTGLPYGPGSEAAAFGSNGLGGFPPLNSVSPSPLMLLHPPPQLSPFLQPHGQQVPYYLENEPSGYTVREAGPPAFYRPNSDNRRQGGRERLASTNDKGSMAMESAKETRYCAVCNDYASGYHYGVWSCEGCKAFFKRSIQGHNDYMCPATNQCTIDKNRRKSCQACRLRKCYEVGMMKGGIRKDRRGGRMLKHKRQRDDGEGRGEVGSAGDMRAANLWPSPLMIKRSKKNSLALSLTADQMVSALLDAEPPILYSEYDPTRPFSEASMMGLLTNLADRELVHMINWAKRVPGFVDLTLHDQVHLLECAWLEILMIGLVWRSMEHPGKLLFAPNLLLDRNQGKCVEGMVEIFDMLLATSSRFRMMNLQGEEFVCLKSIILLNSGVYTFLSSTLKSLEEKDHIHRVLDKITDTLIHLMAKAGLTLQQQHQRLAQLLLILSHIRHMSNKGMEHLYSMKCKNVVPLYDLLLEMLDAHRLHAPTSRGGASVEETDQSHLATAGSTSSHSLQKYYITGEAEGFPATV
Smad3 inh: Smad3 (human) transcription factor binding inhibition; P84022; TR-FRET Smad3/Dy647-FoxH1 peptide binding, europium anti-His; inhibition, % at 25 µM; 0.29% of 88,000 active; AID 630;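 active means compounds that reduce the energy-transfer binding signal between the protein and its labelled peptide by more than half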;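 further: 0% = Smad3 plus labelled peptide maximal FRET and 100% = peptide-only background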
MRP reversal: compounds reversing MRP-mediated drug resistance; H69AR cells + 2 uM doxorubicin, CellTiter-Glo, 72 h; AID 602; differential viability (reversal), % at 10 µM; 0.04% of 85,000 active;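 active means viability drop by adding the cancer drug above about 55%, with treated viability meeting a 40% cutoff, limit read from the data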;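 further: viability without doxorubicin minus viability with 2 µM doxorubicin for each compound; larger differential means the compound sensitizes cells more to doxorubicin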
ERa coact pot: enhances coactivator binding to human estrogen receptor alpha | TR-FRET ERalpha-LBD/SRC-Cy5 coactivator binding, 2 h; 100 = basal binding, no effect | coactivator binding (% of control), % at 25.6 µM | 1.3% of 86,000 active | AID 639; in the data active means activity above about 200%;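 further: binding measured in presence of low estradiol as agonist stimulus; 0% = peptide alone without receptor and 100% = receptor with peptide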
ERb SRC1 inh: blocks coactivator binding to human estrogen receptor beta; 1.3% of 86,000 active; inhibition, % at 25.6 µM; TR-FRET ER-beta LBD / SRC1-Cy5 peptide binding; receptor agonist-loaded with 1 µM estradiol; Q92731;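 active means compounds whose percent inhibition of the receptor-coactivator binding signal exceeds about 50% in the single-dose screen, limit read from the data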;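 further: 0% = receptor plus peptide wells without compound and 100% = peptide-only wells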
MRP-1 activ: MRP-1 activation; H69AR cells + doxorubicin, viability rescue, CellTiter-Glo; viability increase, % at 10 µM; 0.61% of 140,000 active;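 active means viability gain under doxorubicin at or above a set limit, the compound median plus 3 SD, cut at about 4.7% in these data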;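 further: MRP-1 overexpressing cells given doxorubicin 25 µM after compound pretreatment; 18-22 h compound pretreatment then 72 h with doxorubicin before readout; 0% = doxorubicin-only wells and 100% = vehicle-treated cells without doxorubicin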
* hit, by the source's call; / = no result shown; [ ] = remark or other dose.

SMILES	ERa SRC1 inh	Smad3 inh	MRP reversal	ERa coact pot	ERb SRC1 inh	MRP-1 activ
CCOC(=O)C1CCCN(Cc2ccc(OC)cc2OC)C1 (stereo not given)	-10	-3	0	124	-7	30*
Cc1ccc2oc(=O)c3cc(C(=O)NCc4ccco4)sc3c2c1	67*[fluorescence artefact?]	-17	-3	113	54*[fluorescence artefact?]	-4
O=C1C=C(Nc2nc(C(=O)O)cc(=O)[nH]2)c2ccccc2C1=O	/	7	/	/	/	/
O=C(OC1CCCCC1)c1ccc2c(c1)C1C=CCC1C(C(=O)O)N2 (stereo not given)	/	/	/	/	/	-2
Cc1ccc(-c2nnc(N3CCN(C(=O)CN4C(=O)c5ccccc5C4=O)CC3)c3ccccc23)cc1	58*	-11	8	125	6	/
Cc1ccc(N=Cc2ccc(N(C)C)cc2)cc1	-8	3	7	108	-2	-2
CCOCC(=O)Nc1cccc(C(=O)OCC)c1	60*	4	-17	116	-4	-3
O=C(O)c1ccccc1-c1ccccc1C(=O)Nc1ccc2c(c1)Cc1cc(F)ccc1-2	/	21	/	/	/	/
O=C(Cc1c[nH]c2ccccc12)N/N=C/c1ccc(F)cc1	/	/	/	/	/	-2
CCOC(=O)c1cc(CC)sc1NC(=O)c1ccc2c(c1)OCCO2	26	6	-1	466*[fluorescence artefact?]	30	2
Nc1ccc2nc(-c3ccc(N)c(Cl)c3)[nH]c2c1	92*[fluorescence artefact?]	7	-11	27	54*[fluorescence artefact?]	-3
c1ccc(-c2cc(-c3nn4c(-c5ccco5)nnc4s3)c3ccccc3n2)cc1	70*[fluorescence artefact?]	-5	-17	180	54*[fluorescence artefact?]	0
COC(=O)[C@@H]1C(O)[C@H](C(=O)OC)[C@@H](C)N(C)[C@H]1C (stereo not given in full)	/	-4	/	/	/	/
COc1ccc(Cl)cc1NC(=O)CSc1nnc(COc2ccccc2)n1N	-7	-7	20	102	17	7.8*
CCOc1ccc(-c2nn3c(-c4ccc(OC)cc4)nnc3s2)cc1	-82	-21	2	677*[fluorescence artefact?]	-11	/
COCCN1CCn2c(nc3cc(NC(=O)c4cccs4)ccc32)C1	74*[fluorescence artefact?]	-13	0	17	43	0
CSc1ccc(/C=N/n2c(C)cc(C)cc2=O)cc1	-7	0	20	82	12	1
Cc1ccc(Nc2nc(N)nc(CSc3nncn3C)n2)cc1	23	-11	2	95	18	0
Nc1nc(Cl)cc(NCCO)n1	/	3	/	/	/	/
Cn1c(SCC(=O)Nc2ccccc2)nnc1-c1ccc(NC(=O)CCc2ccccc2)cc1	-1	-8	-4	99	76*[fluorescence artefact?]	-4
COCC(=O)Nc1ccccc1C(=O)Nc1ccc(OC)cc1	-3	-1	14	141	0	1
COC(=O)c1ccc(OC)c(CSc2nnc(COc3ccc(Cl)cc3)o2)c1	-6	5	10	73	8	6.9*
COc1cc2c(cc1OC)C(c1cc3ccccc3oc1=O)=NC(C)(C)C2	-10	1	1	99	-15	-7
Cc1c(-c2nc(N)nc(C3CC3)c2C)nc(N)nc1C1CC1	/	-4	/	/	/	/
COc1ccc(-c2c(C#N)c(N)nc3c2CCCCCC3)cc1OC	4	0	-6	115	-8	-1
SMILES	ERa SRC1 inh	Smad3 inh	MRP reversal	ERa coact pot	ERb SRC1 inh	MRP-1 activ
O=C(NCc1ccc(Cl)cc1)C(=O)NCC1OCCN1S(=O)(=O)c1cccs1 (stereo not given)	/	/	/	/	/	4
CC(O)c1n(C)c(Cl)c[n+]1C (stereo not given)	-8	2	-8	124	1	0
O=C(CSc1nnc2scc(-c3ccccc3)n12)Nc1nsc(-c2ccccc2)n1	37	-142	-25	218*[fluorescence artefact?]	9	-2
O=C(Nc1ccc2c(c1)OCO2)C1CCN(S(=O)(=O)c2cccs2)CC1	5	7	21	92	4	-2
CCOc1ccc2c3c(c(=O)oc2c1OCC)CCCC3	84*[fluorescence artefact?]	-14	-3	112	4	0
CCOC(=O)CSc1nc2ccccc2n1C(=O)OCC	-7	-9	8	103	-5	-1
COc1ccccc1/C=C1\SC(=S)N(Nc2nc(C)cc(C)n2)C1=O	/	/	/	/	/	-1
O=C(O)C[C@@H](C(=O)O)C1c2ccccc2-c2ccccc21	/	7	/	/	/	/
COc1ccc(/C=C2\SC(=S)N(CCCC(=O)Nc3ccccn3)C2=O)cc1OC	/	/	/	/	/	-3
CC(/C=N/NC(=O)c1nn(C)c(C)c1Br)=C\c1ccccc1	/	/	/	/	/	7.7*
NC(=O)SCC(=O)Nc1ccc2ncccc2c1	/	41	/	/	/	/
CCOC(=O)N1CCC(Nc2c(Nc3ccc(C)c(C)c3)c(=O)c2=O)CC1	-10	3	65*	93	-13	-5
N=c1c(C(=O)NCc2ccc(F)cc2)cc2c(=O)n3ccccc3nc2n1Cc1ccco1	/	/	/	/	/	-4
CCOc1ccc(CNC(=O)c2ccc(Sc3ccc(C)cc3)c(NC(C)=O)c2)cc1	/	/	/	/	/	0
CSc1ccccc1NC(=O)c1cnc2scc(C)n2c1=O	9	-3	-7	92	8	-3
O=C(Nc1nnc(C2CCCO2)s1)c1ccc(Br)cc1 (stereo not given)	21	4	15	44	54*	-2
COc1cc(-c2c(C#N)c(N)nc3c2c(C)nn3-c2ccc(C)c(C)c2)cc(OC)c1OC	33	-3	-5	459*[fluorescence artefact?]	54*[fluorescence artefact?]	-7
COc1ccc2cc3cc(C(=O)NCc4ccccn4)oc3nc2c1	/	/	/	/	/	-1
CCOc1cc(OCC)cc(C(=O)O)c1	99*[fluorescence artefact?]	0	5	96	10	-2
Cc1nc(=O)c(-c2ccccc2)c(C)n1Cc1ccccc1	11	10	8	79	6	-3
CC(C)/C=C1\CCCCC1N(C)C(=O)NC(C)C (stereo not given)	-2	2	12	86	11	-1
Nc1nc2ccc(O)cc2s1	-2	-1	-13	96	7	-7
O=C(O)C(F)(F)C(F)(F)C(F)(F)C(F)(F)C(=O)O	/	6	/	/	/	/
CCC(C)Sc1nc2c(cnn2-c2ccc(C)cc2)c(=O)[nH]1 (stereo not given)	4	10	11	526*[fluorescence artefact?]	43	-4
CCC1=NN(C(=O)c2ccc(C)cc2)C(O)(c2ccc(Br)cc2)C1 (stereo not given)	/	/	/	/	/	4.9*
SMILES	ERa SRC1 inh	Smad3 inh	MRP reversal	ERa coact pot	ERb SRC1 inh	MRP-1 activ
Cc1cc(C)c2cc(C#N)c(N3CCCN(S(=O)(=O)c4ccccc4)CC3)nc2c1	24	4	2	262*[fluorescence artefact?]	27	/
CCCCc1nc(SCC(=O)Nc2cc(C)on2)n[nH]1	-6	5	-6	110	98*[fluorescence artefact?]	0
COc1cc(C2CC(=O)N3CN(c4ccccc4C)CSC3=C2C#N)cc(OC)c1OC (stereo not given)	9	14	-5	253*[fluorescence artefact?]	5	-4
c1ccc(CCc2cccnc2)nc1	/	10	/	/	/	/
COP(=O)(OC)c1nc(-c2ccccc2)oc1NCc1ccccc1	/	/	/	/	/	-2
Cc1csc2nc(CSc3ccc(Cl)cc3)cn12	-8	-5	-6	66	13	0
